Laboratory results taken from PubChem BioAssay AID1117319 (Southern Research Institute, 2015).
Values joined by “and” are separate entries in the source; they are usually repeats but may differ in a detail not shown here. Identical values can stand only once. The whole screen tested about 260,000 compounds, of which about 1,500 (0.58%) were called active. About 5% were inconclusive and are not listed.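 The calls were made as follows: active = inhibition above a set limit at one or more doses, reproduced on every date tested; inconclusive = results disagree between test dates, or hit never tested in dose response; inactive = the rest.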 These entries were drawn from the full list. Entries with a potency or affinity are not part of this list.

These compounds were tested against Virion infectivity factor (Human immunodeficiency virus type 1 group M subtype B (isolate BH10)) + Virion infectivity factor (Human immunodeficiency virus type 1 group M subtype B (isolate BRU/LAI)) + Virion infectivity factor (Human immunodeficiency virus type 1 group M subtype B (isolate PCV12)) + Virion infectivity factor (Human immunodeficiency virus type 1 group M subtype B (isolate HXB2)) + DNA dC->dU-editing enzyme APOBEC-3G (Homo sapiens) (UniProt P69720+P69721+P69722+P69723+Q9HC16) (assay: HIV-1 Vif–A3G interaction blockers – biochemical, TR-FRET, GST-Vif 1-94, biotin-A3G peptide, dose response retest, primary screen (AID 1117319;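 also: Vif residues 1-94 fused to GST binding biotinylated APOBEC3G peptide 110-148; 0% = full assay without inhibitor and 100% = GST in place of GST-Vif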)). Conditions: TR-FRET GST-Vif / biotin-A3G peptide binding; hits give high values.

inhibition, inactive:
COCCN(C(=O)COC(=O)c1cc2ccccc2cc1O)c1c(N)n(Cc2ccccc2)c(=O)[nH]c1=O 0.53%
CCOc1ccc(C(=O)Nc2ccc(N3CCCC3)cc2)cc1 -1.32%
CCOc1c(Cl)cc(CNc2ccc(N3CCCC3)cc2)cc1OC -0.34%
Cc1ccc2cc(CN(CCN(C)C)C(=S)Nc3ccccc3)c(=O)[nH]c2c1C 17%
CCOc1ccc(C2CC(=O)NC(SC)=C2C#N)cc1 (configuration not stated) -1.81%
CS/C(=N\S(=O)(=O)c1cccs1)Nc1ccc(Cl)cc1 3.6%
COc1ccc(C2C(C(=O)Nc3ccc(F)cc3)=C(C)Nc3nc(CCCO)nn32)cc1 (configuration not stated) -0.37%
COc1ccc(OC)c(C2C(C(=O)Nc3ccccc3OC)=C(C)Nc3nc(CCCO)nn32)c1 (configuration not stated) 18.4%
OCCN(CCO)c1ccc2ccccc2c1 9.83%
Nc1ccc(C(=O)N(CCO)CCO)cc1 2.26%
CN(CC(=O)Nc1ccc(F)cc1)C(=O)C1CCCC1 -2.12%
O=C(Cn1c(=O)n(Cc2ccco2)c(=O)c2c3c(sc21)CCCC3)Nc1ccccc1 -1.14%
O=c1c2c3c(sc2n(CCN2CCCCC2)c(=O)n1Cc1ccco1)CCCCC3 30.5%
FC(F)(F)c1cnc(Oc2ccc(-c3nnco3)cc2)c(Cl)c1 -4.28%
Oc1ccc(Br)cc1/C=N/n1c(COc2ccccc2)n[nH]c1=S 23.7%
Cc1ccc(S(=O)(=O)Cc2ccc(C(=O)NCc3cccs3)o2)cc1 2.29%
CSc1ccccc1NC(=O)c1cccnc1 -0.88%
CN=c1scc(C)n1/N=C/c1cc(Br)c(O)c(Br)c1 27.7%
CCN=c1scc(C)n1/N=C/c1ccsc1 24.1%
CN=c1scc(C)n1/N=C/c1ccc(O)cc1O 6.79%
CN=c1scc(C)n1/N=C/c1ccc(O)cc1 3.18%
CCN=c1scc(C)n1/N=C/c1cc(Br)c(O)c(OC)c1 10.6%
C=C(C)CN=c1scc(C)n1/N=C/c1ccco1 7.84%
O=C(Oc1coc(CSc2ncccn2)cc1=O)c1cccc([N+](=O)[O-])c1 -1.78%
O=C(Cc1ccccc1[N+](=O)[O-])NCC(=O)c1ccc2c(c1)OCO2 -9.24%
CC(CCc1ccccc1)N(C)CC(O)c1cccc([N+](=O)[O-])c1 (configuration not stated) -11.1%
Nc1ccn([C@@H]2O[C@H](CNCc3cccc(OC4CCCC4)c3)[C@@H](O)[C@H]2O)c(=O)n1 3.81%
COc1ccc([C@@H]2C[C@@H](c3ccccc3)Oc3cc(OC)cc(OC)c32)cc1 -2.19%
Clc1ccc(OCCCc2nc(-c3cccnc3)no2)c(Cl)c1 21.6%
N#Cc1c(N2CCN(c3ccc(F)cc3)CC2)nc(N)c2c(N)nc3c(c12)CC(=O)N3C1CC1 1.08%
CC(C)c1ccc(-c2nc(N3CCCCC3)[nH]c(=O)c2C#N)cc1 -2.18%
CN(CCC#N)C(=O)COC(=O)c1ccc(Cl)cc1O 6.5%
COc1ccc(-n2nnnc2-c2cnc3cc4c(cc3c2C)OCO4)cc1 2.05%
O=C(Cn1c2c(c(-c3ccccc3Cl)cc1=O)CCC2)NCCCN1CCOCC1 22.2%
CCCCNC(=O)Cn1c2c(c(-c3ccccc3Cl)cc1=O)CCC2 11.2%
CC(=O)c1ccc(NC(=S)N2CCCC(C(F)(F)F)C2)cc1 (configuration not stated) -3.97%
COC(=O)C1=C(C)Nc2[nH]c(=S)[nH]c(=O)c2C1c1ccc(O)cc1 (configuration not stated) -3.71%
Cc1ccc(C2C3=C(CCCC3=O)Nc3[nH]c(=S)[nH]c(=O)c32)cc1 (configuration not stated) 15.3%
COc1ccc(Nc2ccc([N+](=O)[O-])cc2[N+](=O)[O-])cc1 -7.01%
O=C(NC(=O)c1ccccc1)NC1(C(F)(F)F)OCCO1 -4.29%
O=C(NCC1CCCO1)C(c1cccnc1)N(C(=O)Cc1cccs1)c1ccccc1 (configuration not stated) 28.6%
COc1ccc2c(c1)C(=O)N(c1ccc(C)cc1)C(=O)C2 1.47%
Cc1ccc2c(c1)CC1(CN2C)C(=O)OC(C)(C)OC1=O 24.2%
CCOC(=O)C1=C(C)N(c2ccc(OCC)cc2)C(=O)/C1=C\c1ccco1 10.7%
Cc1ccc(CC2S/C(=N/N=C/c3ccco3)NC2=O)cc1 (configuration not stated) 4.38%
CC1=NN(c2ccccc2)C(=O)/C1=C/C=C/c1ccccc1 5.22%
Cc1n[nH]c(=O)n1-c1ccc(C(C)C)cc1 -7.48%
CCc1ccc(N2C(=O)C3ON(c4ccccc4)C(c4ccco4)C3C2=O)cc1 (configuration not stated) -3.31%
Cc1ccc(N2C(=O)c3n[nH]c(C)c3C2c2ccco2)cc1 (configuration not stated) -7.3% and 4.08%
O=C1NC(=O)C(=CC=Cc2ccccc2)S1 2.69%
CC(C)c1ccc(CN(C(=O)/C=C/c2ccco2)C2CCS(=O)(=O)C2)cc1 (configuration not stated) 30.9%
COc1ccc2[nH]c(C(=O)Nc3cccc(C)n3)cc2c1 -5.53%
CCOc1cc(C#N)ccc1OCC(=O)N1CCN(C(=O)c2cccs2)CC1 -1.5%
Cc1cccc(C)c1OCC(=O)NCC1CCCO1 (configuration not stated) -4.95%
CCOCCCNC(=O)/C=C1\Sc2ccccc2N(Cc2ccccc2F)C1=O -8.36%
CCOC(=O)c1ccccc1NS(=O)(=O)c1ccc(S(=O)(=O)N2CCCC2)cc1 2.58%
COc1ccc(NC(=O)CN(C)C(=O)c2ccc3ccccc3c2)cc1 7.66%
Cc1ccc(C)c(NC(=O)CN(C)C(=O)c2cccc(S(=O)(=O)N(C)C)c2)c1 5.71%
O=C(NNC(=O)c1cccc(-n2cccc2)c1)c1ccccc1 7.05%
CN(CC(=O)Nc1cccc(F)c1)C(=O)c1cccc(N2C(=O)CCC2=O)c1 -2.88%
Cc1ccc(C)c(NC(=O)CN(C)C(=O)c2cccc(N3C(=O)CCC3=O)c2)c1 -0.71%
CN(CC(=O)Nc1cccc(F)c1)C(=O)c1ccc(C(=O)c2ccccc2)cc1 0.25%
COc1ccc(NC(=O)CN(C)C(=O)c2cccc(Oc3ccccc3)c2)cc1 -4.86%
O=C(NNC(=O)c1cccc(-n2cccc2)c1)c1ccc(F)cc1 16%
O=C(CCCCn1ccc(=O)[nH]c1=O)Nc1ccc(O)c(C(=O)O)c1 -11.5%
Cc1ccsc1-c1nc(CN(C)C(C2CC2)C2CC2)c(C)o1 4.23%
COc1cc2c(cc1OC)CN(Cc1nc3ccsc3c(=O)[nH]1)CC2 7.56%
COc1ccc(N2CCN(Cc3nc4c(c(=O)[nH]c(=O)n4C)n3CC(C)=O)CC2)cc1 8.98%
Cc1ccc(SCC(=O)Nc2ccc(N3CCOCC3)cc2)cc1C -8.83%
COc1ccc(NC(=O)NNS(=O)(=O)c2ccc(OC)c(OC)c2)c(OC)c1 5.71%
O=C(Nc1ccc(S(=O)(=O)N2CCCCC2)cc1)c1ccccc1Cl 0.17%
Cc1ccc(CSCC(=O)NCc2ccc3c(c2)OCO3)cc1 14.3%
COc1cc2c(cc1OC)CN(C(=O)c1cccc(S(=O)(=O)N3CCc4ccccc43)c1)CC2 8.84%
CN(CC(=O)Nc1ccccc1Cl)C(=O)c1cccc(-n2cccc2)c1 -0.39%
CCN(CC(=O)Nc1c(F)cccc1F)C(=O)c1cccc(-n2cnnn2)c1 -3.65%
CCN(CC(=O)Nc1ccc(NC(C)=O)cc1)C(=O)c1cccc(-n2cccc2)c1 16.2%
Cc1cccc(C)c1NC(=O)CN(C)C(=O)c1cccc(-n2cccc2)c1 9.97%
Cc1cccc(NC(=O)CNC(=O)c2ccc3nc[nH]c3c2)c1C 9.97%
Cc1ccc(NC(=O)CN(C)C(=O)c2cccc(Br)c2)cc1 -1.1%
CN(CC(=O)Nc1ccccc1C(F)(F)F)C(=O)c1cccc(-n2cccc2)c1 6.51%
O=C(CNC(=O)c1cccc(-n2cccc2)c1)Nc1ccccc1Br 4.99%
O=C(CCNS(=O)(=O)c1ccc(F)cc1)N1CCN(c2ncccn2)CC1 -6.24%
Cc1oc2cc3oc(=O)c(CCC(=O)NCCC(=O)O)c(C)c3cc2c1C 2.04%
O=C(O)c1cccc2c1C(=O)c1cc([N+](=O)[O-])cc([N+](=O)[O-])c1-2 6.48%
COc1ccc(C2c3ccsc3CCN2C(=O)NC(C)(C)C)cc1 (configuration not stated) -4.12%
COCCN(C(=O)COC(=O)CCOc1ccccc1)c1c(N)n(Cc2ccccc2)c(=O)[nH]c1=O 0.29%
COc1ccc(NC(=O)CSc2ncnc3c2cnn3Cc2ccccc2)cc1OC 23.2%
O=C(Nc1cccc2ccccc12)N1CCN(Cc2ccccc2)CC1 20.5%
COC(=O)CSc1nnc(-c2ccccn2)n1N -2.48%
CCOC(=O)N1CCN(CC(=O)Nc2ccc(OC)cc2)CC1 -0.76%
Cc1ccc(C(CC(=O)N2CCCCC2)c2ccccc2)c(O)c1C (configuration not stated) -1.48%
COc1cc(Cl)c(C)cc1NC(=O)CN1C(=O)C2CCCCC2C1=O (configuration not stated) -15.8%
